Screens as filed in PubChem.
Compounds with a hit are over-represented: about 6.1% of the library has one in this group of screens.
DRD3 antagonist = D3 dopamine receptor (human) antagonism | P35462 | D3R cells, DiscoveRx beta-arrestin luminescence, antagonist mode; active compounds read low | max response, negative = inhibition, % | hit rate 2.5% among 360,000 | AID 652054; in the data active means max response below about -50%; inconclusive means no clear call, values can overlap the other calls; further: on the % scale 0 is the no-effect control and ±100 the full control effect
Target sequence (P35462 whole entry, looked up): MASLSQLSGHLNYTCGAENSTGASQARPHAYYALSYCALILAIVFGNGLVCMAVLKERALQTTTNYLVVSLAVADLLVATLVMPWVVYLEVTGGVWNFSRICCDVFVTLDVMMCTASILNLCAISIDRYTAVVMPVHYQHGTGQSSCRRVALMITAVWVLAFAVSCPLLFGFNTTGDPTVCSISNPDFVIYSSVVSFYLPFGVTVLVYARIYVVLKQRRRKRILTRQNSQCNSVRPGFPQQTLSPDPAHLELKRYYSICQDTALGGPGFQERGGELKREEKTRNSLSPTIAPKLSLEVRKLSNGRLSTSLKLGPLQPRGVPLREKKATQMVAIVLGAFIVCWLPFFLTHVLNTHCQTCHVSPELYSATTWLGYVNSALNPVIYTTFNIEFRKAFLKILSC
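Cells plated overnight at 1500 cells/well, then exposed to library compounds with dopamine controls for 90 minutes at 37 degrees C. DiscoveRx reagent added for 30–60 minutes at room temperature; luminescence read, quantitative HTS format.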
D1 antag = human D1 dopamine receptor antagonism | activity change, negative = inhibition, % at 10 µM | HEK293 TREx D1 cells, calcium flux, dopamine EC80; active compounds read low | hit rate 3.2% among 360,000 | P21728; in the data active means activity change below about -30%; further: on the % scale 0 is the no-effect control and ±100 the full control effect
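HEK293 T-REx cells expressing inducible, force-coupled D1 receptor; no-wash Ca dye, 30–90 min RT. Cmpd → 180 s read at 1 Hz → EC80 DA → 180 s read.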
D1 potentiator = potentiators of human D1 dopamine receptor; P21728; HEK293 TREx D1 cells, calcium flux, dopamine EC20 potentiation; potentiation, % at 10 µM; hit rate 0.036% among 360,000; AID 504651; in the data active means potentiation above about 30%; further: 0% is about no effect
DRD3 agonist = agonists of human D3 dopamine receptor | max activation, % | D3R DiscoveRx beta-arrestin cells, luminescence, 90 min | hit rate 0.58% among 410,000 | AID 652048; in the data active means max activation above about 30%; further: 0% is about no effect
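Cells at 1500/well, incubated overnight, then treated with pinned compounds (dopamine as control) for 90 min at 37 degrees C. DiscoveRx reagent added for 30 - 60 minutes at room temperature; luminescence read.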
ERG-DNA inh = blocks human ERG Ets domain binding to DNA. P11308. fluorescence polarization, His-ERG Ets domain / labelled DNA. Potency, µM (doses to about 76.9 µM), for the others: top-dose FP activity, negative = inhibition, usual class: inhibitors. hit rate 0.028% among 370,000. AID 624246; active means well fitted inhibition curve with a large enough effect in the polarisation, with a control signal flat; inconclusive means small, poorly fitted or top-dose-only effect, or effect the other way, or a change in a side signal; inactive means no such curve, though single readings can be large or run the other way; the % refers to the polarisation;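 further: polarization taken with two DNA probes labelled with fluorescein and Texas red; potency means the concentration at half of the fitted maximal effect; % of control where 0% means no effect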
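His-tagged ERG Ets domain (1 uM in the protein solution; 300mM KCl, 50mM Tris-HCl, 1mM EDTA, 1mM DTT, pH 7.5) received compound, then a probe mix of 5 nM fluorescein-DNA and 100nM Texas-615-DNA. Fluorescence polarization was read for both dyes.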
D1 ag = activates the human D1 dopamine receptor | P21728 | HEK293 T-REx D1 cells, calcium flux, agonist mode | activation, % at 2 µM | hit rate 1% among 360,000 | AID 504660; in the data active means activation above about 30%; further: 0% is about no effect
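Tetracycline-induced HEK293 TREx D1 cells, force-coupled to calcium signalling, were dye-loaded with a no-wash calcium kit. Compound was pin-added after a 10 s baseline. Fluorescence was read kinetically at 1 cycle/s for 180 s, with calcium rises flagged as agonism.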
* hit, by the source's call; ? = inconclusive; · = no result shown.

SMILES | DRD3 antagonist | D1 antag | D1 potentiator | DRD3 agonist | ERG-DNA inh | D1 ag
O=C(Nc1ccccc1C(=O)N/N=C/c1ccccc1)c1ccco1 | 10 | 4 | -3 | 4 | 4% | 1
CN1CCN(C(=S)c2cn(Cc3ccc(Br)cc3)c3ccccc23)CC1 | -88* | 10 | -4 | -8 | 2% | 10
CN(C)S(=O)(=O)c1cccc(NC(=O)Cc2ccc(Cl)cc2)c1 | 10 | -32* | -6 | -4 | 3% | 21
Cc1ccc(S(=O)(=O)Nc2nnc(C(C)(C)C)s2)cc1 | -5 | -16 | 2 | 7 | -1% | 4
Cc1ccc(-c2nn3c(C)nnc3c3ccccc23)cc1S(=O)(=O)NC(C)c1ccccc1 (stereo not given) | -54* | 11 | -2 | -11 | 38% | 2
COc1ccc(C(=O)OCC(O)COC(=O)c2ccc(OC)cc2)cc1 | 4 | · | · | -5 | -7% | ·
Cc1ccc(NC(=S)N/N=C/c2cccn2Cc2ccccc2F)cc1 | -53* | -20 | -6 | 8 | 14% | 5
Cc1ccc(NC2=C(Cl)C(=O)OC2OC(=O)c2ccco2)cc1C (stereo not given) | 8 | -30* | -8 | 19 | -2% | 8
CCCc1c(NC(=O)Nc2ccc(F)cc2)cnn1-c1ccccc1 | 0 | -46* | -4 | -17 | 22% | 14
CNC(=O)c1c[nH]c2ccc(S(=O)(=O)Nc3cccc(SC)c3)cc2c1=O | -19 | -86* | 2 | 2 | 7% | 3
COc1cccc(-c2nnc(-c3cc4cc(Cl)ccc4oc3=O)o2)c1 | · | 31 | -3 | 4 | -3% | 1
OCC1(Cc2cccc(F)c2)CCN(Cc2ccc3cccc(F)c3n2)CC1 | -75* | 0 | -4 | -7 | 0% | 10
COc1cc(COCC(O)CN2CCN(Cc3ccccc3)CC2)cc(OC)c1OC (stereo not given) | -9 | 3 | 8 | 2 | -21% | 3
COc1ccccc1CN1CCN(Cc2ccc3ccccc3c2)CC1 | -90* | 36 | -9 | -2 | 4% | 6
Cc1cccnc1C(NC(=O)C1CCN(Cc2ccc(Oc3ccccc3)cc2)CC1)c1ccc(F)cc1 (stereo not given) | -67* | · | · | -14 | · | ·
Cc1cc(N/N=C/c2ccc(O)cc2O)nc(-n2nc(C)cc2C)n1 | -122* | -17 | 0 | -28 | -9% | 1
Cc1ccc(N2C(=O)C3C4C=CC(CNC(=S)Nc5ccc(Cl)cc5)(O4)C3C2=O)cc1 (stereo not given) | 17 | -31* | -10 | 4 | 3% | 13
Nc1nnc(SCC(=O)Nc2cc(S(=O)(=O)N3CCOCC3)ccc2N2CCCC2)s1 | 9 | 16 | · | 3 | 4% | 5
Cc1ccc(C(=O)NC(=S)Nc2ccc(S(=O)(=O)N3CCN(C)CC3)cc2)cc1 | -21 | -56* | -17 | 10 | 2% | 7
Cc1cccc(NC(=O)CN2C(=O)C3(SCC(=O)N3c3ccccc3)c3ccccc32)c1 (stereo not given) | · | -36* | -1 | -9 | -4% | 5
COc1ccc(S(=O)(=O)CCC(=O)NCCc2ccc(S(N)(=O)=O)cc2)cc1 | -16 | 12 | 10 | -3 | -11% | 1
COc1ccc(CNC(=O)c2ccc(C(C)(C)C)cc2)cc1 | -18 | -7 | -7 | -8 | -3% | 8
Cc1ccc(NC(/C=C/N(C)C)=C/C(=O)C(F)(F)F)c(C)c1 | 13 | 2 | -7 | 11 | 13% | 1
CCOC(=O)c1cnc2cc(-c3ccc(OCC)cc3)nn2c1-c1ccccc1 | · | 0 | -2 | 36* | -5% | 5
Cc1ccc(C(C)C)c(OCc2nn(CC(=O)c3ccc(Cl)cc3)c3[n+]2CCCCC3)c1 | -52* | 6 | -1 | -16 | 3% | 26
SMILES | DRD3 antagonist | D1 antag | D1 potentiator | DRD3 agonist | ERG-DNA inh | D1 ag
O=C(O)c1ccc(Nc2ncnc3c2cnn3Cc2ccccc2)cc1 | 6 | -46* | -1 | 5 | -5% | 6
C=CCc1cc(Cl)ccc1OCCCNC(C)CC (stereo not given) | ? | 24 | 2 | -8 | -4% | 18
CC(C)(C)c1csc(NC(=O)c2ccc(Cl)s2)n1 | 5 | 1 | -3 | 0 | 1% | 0
COc1nnc(-c2ccc(N3CCCCC3)c(NC(=O)COc3ccccc3)c2)c2ccccc12 | 14 | · | · | -7 | 8% | ·
N#Cc1cccc(C(=O)C(=O)N2CCC(Cc3ccccc3)CC2)c1 | 17 | · | · | 8 | · | ·
Cc1cccc(NS(=O)(=O)c2ccc(Oc3ccccc3)cc2)n1 | 15 | -11 | -3 | 7 | -1% | 10
CCOc1ccc(NC(=O)CSc2nc(-c3cccs3)cc(C(F)(F)F)c2C#N)cc1 | · | 12 | 0 | 8 | ? | 4
CN(CC(=O)Nn1cnnc1)S(=O)(=O)c1cc(Cl)ccc1Cl | 4 | 6 | -1 | 0 | 6% | 3
O=C1CC(c2ccccc2)CC(O)=C1C=NCc1ccco1 (stereo not given) | -57* | 4 | -6 | -20 | · | 1
O=[N+]([O-])c1cccc(/C=N/Nc2nc(NCc3ccccc3)nc(N3CCOCC3)n2)c1O | -138* | -11 | -6 | -37 | 17% | 1
O=C(Nc1cccc(C(F)(F)F)c1)Oc1ccc(Cl)c2cccnc12 | -62* | -21 | -5 | -30 | 6% | 34*
CN(CCNC(=O)c1ccc(CS(=O)(=O)c2c(Cl)cccc2Cl)o1)CCc1ccccc1 | ? | -56* | -13 | -10 | -5% | 5
Cn1c(-c2c(N)n(-c3ccccc3)c3nc4ccccc4nc23)nc2ccccc21 | 6 | 14 | -1 | -4 | 4% | 51*
Cc1ccc(Nc2nc(NCc3ccco3)c3ccccc3n2)cc1 | 0 | -66* | -17 | -10 | 17% | 47*
CC(C(=O)NC(C)(C)C)N1C(=O)c2cccc3cccc(c23)C1=O (stereo not given) | -14 | -71* | -4 | -8 | 0% | 1
COc1cc(Br)cc(/C=C/c2ccc3cccc(O)c3n2)c1OC | 19 | -3 | -2 | 12 | -5% | 4
Cc1ccc2cc(C#N)c(SCC(=O)NCC3CCCO3)nc2c1 (stereo not given) | -7 | -2 | -5 | -8 | 10% | 0
Cc1ccc(NC(=O)COC(=O)CCc2c(C)nc3ncnn3c2C)cc1 | -12 | · | · | 32* | 7% | ·
O=C(CSc1n[nH]c(-c2ccc(F)cc2)n1)NCCc1ccccc1 | · | 1 | -2 | 5 | 2% | 0
COC(=O)c1ccc(S(=O)(=O)NCc2ccco2)o1 | -3 | 9 | -3 | 5 | 5% | 0
CN1/C(=C\C(=O)Nc2ccc(Cl)cc2)C(C)(C)c2ccccc21 | 13 | -12 | -5 | 3 | 0% | 4
